Drawing on PubChem BioAssay (Tox21), this text covers Potency for 40 compounds.

Where “and” joins values, the source holds several entries; their conditions need not be identical. Identical values can stand only once. Records with an inconclusive call do not appear. A call without a number means that no potency is given here. Calls of active or inactive are those of the source. Calls follow the shape of the full dose curve.

For the first assay, the target named is Acetylcholinesterase (Homo sapiens) (UniProt P22303). Briefly: Acetylcholinesterase (AChE) small molecule antagonists: colormetric cell-based qHTS assay (AID 1347395). Also: nearly all actives have a fitted effect of over 30% in size. Particulars: SH-SY5Y cells AChE activity, colorimetric (Ellman); series mostly up to 115 µM. An outline of the steps: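 In this cell-based qHTS, attached SH-SY5Y cells were treated with test chemicals for 30 min, after which acetylthiocholine hydrolysis was followed by DTNB colour development over 90 min at 37 C.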
Sequence of Acetylcholinesterase (Homo sapiens) (P22303 whole entry, looked up): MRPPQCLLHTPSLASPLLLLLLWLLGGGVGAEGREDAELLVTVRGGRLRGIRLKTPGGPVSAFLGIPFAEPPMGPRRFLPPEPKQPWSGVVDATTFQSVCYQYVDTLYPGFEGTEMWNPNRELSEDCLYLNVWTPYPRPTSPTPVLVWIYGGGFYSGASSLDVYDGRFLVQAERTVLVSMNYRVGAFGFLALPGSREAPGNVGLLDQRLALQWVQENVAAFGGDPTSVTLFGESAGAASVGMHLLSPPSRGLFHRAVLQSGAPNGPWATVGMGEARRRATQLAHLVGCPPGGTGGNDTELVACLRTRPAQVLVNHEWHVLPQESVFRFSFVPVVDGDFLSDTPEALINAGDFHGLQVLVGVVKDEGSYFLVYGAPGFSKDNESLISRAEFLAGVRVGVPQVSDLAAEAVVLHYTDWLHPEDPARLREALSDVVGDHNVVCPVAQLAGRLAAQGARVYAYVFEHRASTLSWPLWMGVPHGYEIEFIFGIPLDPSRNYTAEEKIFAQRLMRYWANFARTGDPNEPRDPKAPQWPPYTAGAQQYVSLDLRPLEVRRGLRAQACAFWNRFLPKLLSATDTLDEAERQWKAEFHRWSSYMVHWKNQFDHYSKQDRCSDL
For the compound `CCOC(=O)CC(CC(=O)OCC)(OC(C)=O)C(=O)OCC`, the Potency result was “inactive”.
Same read-out and setting: under `O=C(O)C(=O)O` stands “inactive”.
As for `COC(=O)/C=C(\C)CCC=C(C)C`, the Potency result was “inactive”.
On to `CNC(=O)CN(CCN(CCN(CC(=O)[O-])CC(=O)NC)CC(=O)[O-])CC(=O)[O-].O.[Gd+3]`, for which the Potency entry was “inactive”.
As for `CO[C@]1(NC(=O)CSC(F)F)C(=O)N2C(C(=O)O)=C(CSc3nnnn3CCO)CO[C@H]21`, the Potency entry was “inactive”.
Take `NS(=O)(=O)c1cc(C(=O)O)cc(N2CCCC2)c1Oc1ccccc1`: the Potency result is “inactive”.
As to `C[C@H]1[C@H]2CC[C@H]3[C@@H]4CC=C5C[C@@H](N(C)C)CC[C@]5(C)[C@H]4CC[C@]23CN1C`, the Potency entry is “inactive”.
As to `CC[N+](CC)(CC(=O)Nc1c(C)cccc1C)Cc1ccccc1` (tested in a mixture with another compound), the Potency entry is “inactive”.
For `BrCc1cccc(Oc2ccccc2)c1`, the Potency entry was “inactive”.
As for `c1ccc(CNCCNCc2ccccc2)cc1`, the Potency entry was “inactive”.
Take `O=C1CCCCCCCCCCCC(=O)OCCO1`: the Potency result is “inactive”.
Still for that read-out and setting: the entry for `CC(=O)OCc1ccc2c(c1)OCO2` is “inactive”.
In the case of `CCCCCCC(C)(C)C(=O)O`, the Potency result was “inactive”.
Same read-out and setting: the entry for `CCc1ccc(CC)cc1` is “inactive”; for `CCOC(=O)C1=C(C)NC(C)=C(C(=O)OCC)C1c1ccccc1/C=C/C(=O)OC(C)(C)C` it is “inactive”.
Regarding `CCC(O)OC(O)CC` (stereo not given), the Potency result is “inactive”.
As for `CCCCCCCC/C=C\CCCCCCCC(=O)OCCOC(=O)CCCCCCC/C=C\CCCCCCCC`, the Potency entry was “inactive”.
In the case of `C[Si](C)(C)Cl`, the Potency result is “inactive”.
As to `COC(=O)N/N=C/c1c[n+]([O-])c2ccccc2[n+]1[O-]`, the Potency entry was “inactive”.
For `CC/C=C/CCO`, the Potency result is “inactive”.
For `NCCCCCCN`, the Potency result was “inactive”.
On the same count and under the same terms, the entry for `COC(=O)OC` is “inactive”; for `O=C(Cl)c1ccccc1[N+](=O)[O-]` it is “inactive”.
The same measure, in the same setting: the entry for `CCc1ncc(C)[nH]1` is “inactive”.
The same measure, in the same setting: the entry for `COC(=O)CCC(=O)OC` is “inactive”.
Take `Cc1ccc(S(=O)(=O)Oc2ccc(N=Nc3ccc(-c4ccc(N=Nc5c(O)ccc6cc(S(=O)(=O)O)cc(S(=O)(=O)O)c56)c(C)c4)cc3C)cc2)cc1`: the Potency entry was “inactive”.
For `COc1cc(C=O)ccc1OC(=O)C(C)C`, the Potency entry was “inactive”.
As to `CCC(=O)OC(C)c1ccccc1` (stereo not given), the Potency entry is “inactive”.
The same measure, in the same setting: under `C[Si]1(C)N[Si](C)(C)N[Si](C)(C)N1` stands “inactive”.
As to `Cc1cnc(NC(=O)C2=C(O)c3ccccc3S(=O)(=O)N2C)s1`, the Potency result was “inactive”.
Still for that read-out and setting: under `c1cnc(N2CCN(Cc3ccc4c(c3)OCO4)CC2)nc1` stands “inactive”; under `CCC(C)N` (stereo not given), “inactive”; under `COC(=O)c1c(Cl)c(Cl)c(C(=O)OC)c(Cl)c1Cl`, “inactive”.
On to `C=C1C2CCC(C2)C1(C)C` (stereo not given), for which the Potency result is “inactive”.
Take `CCCCOc1cc(C(=O)NCCN(CC)CC)c2ccccc2n1`: the Potency result is “inactive”.
As for `C#CC(C)(CC)OC(=O)c1ccccc1C(=O)O` (stereo not given), the Potency result was “inactive”.
The same measure, in the same setting: under `ONc1ccccc1` stands “inactive”.
Take `N[C@@H](Cc1cc(I)c(Oc2cc(I)c(O)c(I)c2)c(I)c1)C(=O)O`: the Potency entry was “inactive”.
In the case of `C=C(C)CNCC`, the Potency entry is “inactive”.
As for `C[C@@H]1C[C@H]2O[C@@]3(O[C@@H]2C(C)(C)O)[C@H](O)[C@@]2(C)[C@@H]4CC[C@H]5C(C)(C)[C@@H](O[C@@H]6OC[C@@H](O)[C@H](O)[C@H]6O)CC[C@@]56C[C@@]46CC[C@]2(C)[C@@H]13`, the Potency entry was “inactive”.

The target is the same in the next assay. Briefly: Acetylcholinesterase (AChE) small molecule antagonists: enzyme-based qHTS assay (AID 1347397). Also: nearly all actives have a fitted effect of over 55% in size. Also: potency is read from the fitted curve at half-maximal effect. To be noted: Potency: AChE enzyme activity inhibition; outcome: AChE enzyme activity inhibition; series mostly up to 115 µM. Put shortly:
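Absorbance-based detection of thiocholine with DTNB served as the read-out. Recombinant human AChE was exposed to compound for 30 min at RT before a 10 min RT incubation with acetylthiocholine.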
(Quantitative high-throughput screening tests each substance at several concentrations.)
For `CCOC(=O)CC(CC(=O)OCC)(OC(C)=O)C(=O)OCC`, the Potency entry is “inactive”.
Same read-out and setting: the entry for `O=C(O)C(=O)O` is “inactive”.
Turning to `COC(=O)/C=C(\C)CCC=C(C)C`, the Potency entry is “inactive”.
In the case of `CNC(=O)CN(CCN(CCN(CC(=O)[O-])CC(=O)NC)CC(=O)[O-])CC(=O)[O-].O.[Gd+3]`, the Potency entry is “inactive”.
As to `CO[C@]1(NC(=O)CSC(F)F)C(=O)N2C(C(=O)O)=C(CSc3nnnn3CCO)CO[C@H]21`, the Potency entry is “inactive”.
Same read-out and setting: the entry for `NS(=O)(=O)c1cc(C(=O)O)cc(N2CCCC2)c1Oc1ccccc1` is “inactive”; for `C[C@H]1[C@H]2CC[C@H]3[C@@H]4CC=C5C[C@@H](N(C)C)CC[C@]5(C)[C@H]4CC[C@]23CN1C` it is “inactive”.
Still for that read-out and setting: under `CC[N+](CC)(CC(=O)Nc1c(C)cccc1C)Cc1ccccc1` (tested in a mixture with another compound) stands “inactive”; under `BrCc1cccc(Oc2ccccc2)c1`, “inactive”; under `c1ccc(CNCCNCc2ccccc2)cc1`, “inactive”.
As to `O=C1CCCCCCCCCCCC(=O)OCCO1`, the Potency entry is “inactive”.
On the same count and under the same terms, the entry for `CC(=O)OCc1ccc2c(c1)OCO2` is “inactive”; for `CCCCCCC(C)(C)C(=O)O` it is “inactive”; for `CCc1ccc(CC)cc1` it is “inactive”.
In the case of `CCOC(=O)C1=C(C)NC(C)=C(C(=O)OCC)C1c1ccccc1/C=C/C(=O)OC(C)(C)C`, the Potency result was “inactive”.
For the compound `CCC(O)OC(O)CC` (stereo not given), the Potency entry was “inactive”.
With `CCCCCCCC/C=C\CCCCCCCC(=O)OCCOC(=O)CCCCCCC/C=C\CCCCCCCC`, the Potency result is “inactive”.
On the same count and under the same terms, under `C[Si](C)(C)Cl` stands “inactive”; under `COC(=O)N/N=C/c1c[n+]([O-])c2ccccc2[n+]1[O-]`, “inactive”; under `CC/C=C/CCO`, “inactive”.
For the compound `NCCCCCCN`, the Potency entry is “inactive”.
With `COC(=O)OC`, the Potency entry is “inactive”.
Same read-out and setting: the entry for `O=C(Cl)c1ccccc1[N+](=O)[O-]` is “inactive”; for `CCc1ncc(C)[nH]1` it is “inactive”; for `COC(=O)CCC(=O)OC` it is “inactive”.
As for `Cc1ccc(S(=O)(=O)Oc2ccc(N=Nc3ccc(-c4ccc(N=Nc5c(O)ccc6cc(S(=O)(=O)O)cc(S(=O)(=O)O)c56)c(C)c4)cc3C)cc2)cc1`, the Potency was 8.97 µM (active) and 4.12 µM (active).
`COc1cc(C=O)ccc1OC(=O)C(C)C`: the Potency result was “inactive”.
For `CCC(=O)OC(C)c1ccccc1` (stereo not given), the Potency result was “inactive”.
The same measure, in the same setting: the entry for `C[Si]1(C)N[Si](C)(C)N[Si](C)(C)N1` is “inactive”; for `Cc1cnc(NC(=O)C2=C(O)c3ccccc3S(=O)(=O)N2C)s1` it is “inactive”; for `c1cnc(N2CCN(Cc3ccc4c(c3)OCO4)CC2)nc1` it is “inactive”.
As for `CCC(C)N` (stereo not given), the Potency result was “inactive”.
For the compound `COC(=O)c1c(Cl)c(Cl)c(C(=O)OC)c(Cl)c1Cl`, the Potency entry is “inactive”.
Regarding `C=C1C2CCC(C2)C1(C)C` (stereo not given), the Potency result was “inactive”.
On the same count and under the same terms, under `CCCCOc1cc(C(=O)NCCN(CC)CC)c2ccccc2n1` stands “inactive”; under `C#CC(C)(CC)OC(=O)c1ccccc1C(=O)O` (stereo not given), “inactive”.
Still for that read-out and setting: the entry for `ONc1ccccc1` is “inactive”; for `N[C@@H](Cc1cc(I)c(Oc2cc(I)c(O)c(I)c2)c(I)c1)C(=O)O` it is “inactive”; for `C=C(C)CNCC` it is “inactive”.
In the case of `C[C@@H]1C[C@H]2O[C@@]3(O[C@@H]2C(C)(C)O)[C@H](O)[C@@]2(C)[C@@H]4CC[C@H]5C(C)(C)[C@@H](O[C@@H]6OC[C@@H](O)[C@H](O)[C@H]6O)CC[C@@]56C[C@@]46CC[C@]2(C)[C@@H]13`, the Potency entry was “inactive”.
